# Test results: the supplement of paper PMC10933113;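 active = curve rank above 3; inactive = curve rank 0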
# System: KeratinoSens (HaCaT ARE-luciferase) cells
# Assay: Nrf2/ARE luciferase activation call in qHTS KeratinoSens assay (1 = active, 0 = inactive)
row,SMILES,Nrf2/ARE luciferase activation call
1,CCCCCCCCCCCCOS(=O)(=O)O.OCCN(CCO)CCO,not active ARE inducer (skin sensitizer alert) (inactive)
2,CCCCCCCCCCCC(=O)O.OCCN(CCO)CCO,not active ARE inducer (skin sensitizer alert) (inactive)
3,CCCCCCCCCCCCCC[P+](CCCCCC)(CCCCCC)CCCCCC.O=S(=O)([N-]S(=O)(=O)C(F)(F)F)C(F)(F)F,not active ARE inducer (skin sensitizer alert) (inactive)
4,O=C(O)/C=C\C(=O)O.c1ccc2nc(N3CCNCC3)ccc2c1,not active ARE inducer (skin sensitizer alert) (inactive)
5,CCC[N+]1(C)CCCC1.O=S(=O)([N-]S(=O)(=O)C(F)(F)F)C(F)(F)F,not active ARE inducer (skin sensitizer alert) (inactive)
6,CCCCn1cc[n+](C)c1.O=S(=O)([N-]S(=O)(=O)C(F)(F)F)C(F)(F)F,not active ARE inducer (skin sensitizer alert) (inactive)
7,CC[S+](C)CC.O=S(=O)([N-]S(=O)(=O)C(F)(F)F)C(F)(F)F,not active ARE inducer (skin sensitizer alert) (inactive)
8,CCCCn1cc[n+](C)c1C.O=S(=O)([N-]S(=O)(=O)C(F)(F)F)C(F)(F)F,not active ARE inducer (skin sensitizer alert) (inactive)
9,CCCC[N+]1(C)CCCC1.O=S(=O)([N-]S(=O)(=O)C(F)(F)F)C(F)(F)F,not active ARE inducer (skin sensitizer alert) (inactive)
10,C[C@H]1[C@@H]2Cc3ccc(O)cc3[C@@]1(C)CCN2C.C[C@H]1[C@@H]2Cc3ccc(O)cc3[C@@]1(C)CCN2C.O=C(O)/C=C/C(=O)O,not active ARE inducer (skin sensitizer alert) (inactive)
11,CCC[N+]1(C)CCCCC1.O=S(=O)([N-]S(=O)(=O)C(F)(F)F)C(F)(F)F,not active ARE inducer (skin sensitizer alert) (inactive)
12,CCn1cc[n+](C)c1.O=S(=O)([N-]S(=O)(=O)C(F)(F)F)C(F)(F)F,not active ARE inducer (skin sensitizer alert) (inactive)
13,CCCCCCn1cc[n+](C)c1.O=S(=O)([O-])C(F)(F)F,not active ARE inducer (skin sensitizer alert) (inactive)
14,CCN(CC)CCc1c[nH]c2ccccc12.CCN(CC)CCc1c[nH]c2ccccc12.O=C(O)/C=C/C(=O)O,not active ARE inducer (skin sensitizer alert) (inactive)
15,C[C@H](CN1CCOCC1)C(C(=O)N1CCCC1)(c1ccccc1)c1ccccc1.O=C(O)[C@H](O)[C@@H](O)C(=O)O,not active ARE inducer (skin sensitizer alert) (inactive)
16,CCCC[N+](C)(CCCC)CCCC.O=S(=O)([N-]S(=O)(=O)C(F)(F)F)C(F)(F)F,not active ARE inducer (skin sensitizer alert) (inactive)
17,CCCC[N+](C)(C)C.O=S(=O)([N-]S(=O)(=O)C(F)(F)F)C(F)(F)F,not active ARE inducer (skin sensitizer alert) (inactive)
18,CCn1cc[n+](C)c1C.O=S(=O)([N-]S(=O)(=O)C(F)(F)F)C(F)(F)F,not active ARE inducer (skin sensitizer alert) (inactive)

row,SMILES,Nrf2/ARE luciferase activation call
1,O=C(O)c1ccccc1O.Oc1cccc2cccnc12,not active ARE inducer (skin sensitizer alert) (inactive)
2,CCCCCCn1cc[n+](C)c1.O=S(=O)([N-]S(=O)(=O)C(F)(F)F)C(F)(F)F,not active ARE inducer (skin sensitizer alert) (inactive)
3,CCC(COC(=O)c1cc(OC)c(OC)c(OC)c1)(c1ccccc1)N(C)C.O=C(O)/C=C\C(=O)O (stereo unspecified),not active ARE inducer (skin sensitizer alert) (inactive)
4,O=C(O)CC(O)(CC(=O)O)C(=O)O.Oc1cccc2cccnc12,active ARE inducer (skin sensitizer alert)
5,CC[N+]1(C)CCCC1.O=S(=O)([N-]S(=O)(=O)C(F)(F)F)C(F)(F)F,not active ARE inducer (skin sensitizer alert) (inactive)
6,CC[S+](CC)CC.O=S(=O)([N-]S(=O)(=O)C(F)(F)F)C(F)(F)F,not active ARE inducer (skin sensitizer alert) (inactive)
7,CCCCCCCCCCCCCCCCCC(=O)[O-].OCC[NH+](CCO)CCO,active ARE inducer (skin sensitizer alert)
8,CCC[n+]1ccn(C)c1C.O=S(=O)([N-]S(=O)(=O)C(F)(F)F)C(F)(F)F,not active ARE inducer (skin sensitizer alert) (inactive)
9,CC(C)=CCN1CC[C@@]2(C)c3cc(O)ccc3C[C@@H]1[C@@H]2C.O=C(O)CCC(=O)O,not active ARE inducer (skin sensitizer alert) (inactive)
10,C[N+](C)(C)CCO.O=S(=O)([N-]S(=O)(=O)C(F)(F)F)C(F)(F)F,not active ARE inducer (skin sensitizer alert) (inactive)
11,CCCC[P+](CC)(CCCC)CCCC.CCOP(=O)([O-])OCC,not active ARE inducer (skin sensitizer alert) (inactive)
12,CC(=O)[O][Cr]([OH])[O]C(C)=O.CC(=O)[O][Cr]([OH])[O]C(C)=O.CC(=O)[O][Cr]([O]C(C)=O)[O]C(C)=O,not active ARE inducer (skin sensitizer alert) (inactive)
13,CCCn1cc[n+](C)c1.O=S(=O)([N-]S(=O)(=O)C(F)(F)F)C(F)(F)F,not active ARE inducer (skin sensitizer alert) (inactive)
14,O=C(O)/C=C/C(=O)O.O=C(O)/C=C/C(=O)O.c1ccc(CN2CCNCC2)cc1,not active ARE inducer (skin sensitizer alert) (inactive)
15,O=C(O)c1ccccc1O.OCCN(CCO)CCO,not active ARE inducer (skin sensitizer alert) (inactive)
16,CCCCCCCCn1cc[n+](C)c1.O=S(=O)([N-]S(=O)(=O)C(F)(F)F)C(F)(F)F,not active ARE inducer (skin sensitizer alert) (inactive)
17,CCN(C)C(=O)Oc1cccc([C@H](C)N(C)C)c1.O=C(O)[C@@H](O)[C@H](O)C(=O)O,not active ARE inducer (skin sensitizer alert) (inactive)
18,CCCC[N+]1(C)CCCCC1.O=S(=O)([N-]S(=O)(=O)C(F)(F)F)C(F)(F)F,not active ARE inducer (skin sensitizer alert) (inactive)
